In the library only some 19% were active in any assay of this set; here they are far more common.
TGFb inhibitor: qHTS for Inhibitors of TGF-b; HepG2 CAGA-GFP TGF-b/SMAD3 reporter, GFP fluorescence, 18 h; TGF-beta stimulated, 500 pg/mL final; Potency, µM (titrated, usually from 46.1 µM), inactives show at the top dose activity, negative = inhibition, usual class: inhibitors; actives 1.2% (n = 410,000); further: potency means the concentration at half of the fitted maximal effect; on the % scale 0 is the no-effect control and ±100 the full control effect; nearly all actives have a fitted effect of over 65% in size
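First, reporter cells (HEPG2 CAGA-GFP) rested 2 h at 37 degrees C. Next, compounds were pinned in and TGF-beta added to 500 pg/mL final. After 18 h, GFP was imaged per cell and summed per well.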
HepG2 viability: qHTS for Inhibitors of TGF-b: Cytotox Counterscreen. HepG2 CAGA-GFP viability, ATP luminescence, 18 h. Potency, µM (doses to about 46.1 µM), for the others: at the top dose activity change, negative = cytotoxicity, hits mostly cytotoxic. actives 0.76% (n = 410,000). AID 588856, 2011; further: potency means the concentration at half of the fitted maximal effect
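HepG2 CAGA-GFP cells (1000/well, DMEM with 1% FBS) received compound, then TGF-beta at 500 pg/mL final, and were incubated 18 hours at 37 degrees C. Viability was read by CellTiter-Glo luminescence. Media-only wells were set as complete cell-killing and DMSO as no toxicity.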
IL1B secr inh: qHTS for Inhibitors of Inflammasome Signaling: IL-1-beta AlphaLISA Primary Screen. THP-1 LPS/ATP IL-1B secretion, AlphaLISA, 16 h; active compounds read low. activity change, % at 57.5 µM. actives 4.7% (n = 360,000). AID 743279, 2014; in the data active means activity change below about -50%; inconclusive means mostly about -30% to -49%; further: on the % scale 0 is the no-effect control and ±100 the full control effect
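THP-1 cells pretreated 1 hr with compounds (up to 57.5 uM final), then stimulated with LPS (250 ng/mL final) plus ATP (1.25 mM final); secreted IL-1B measured by AlphaLISA after 16 hr, decreased signal indicating inhibition.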
TDP1 inh: qHTS Assay for Inhibitors of Tyrosyl-DNA Phosphodiesterase (TDP1) | AID 485290, 2010 | actives 0.28% (n = 350,000) | recombinant TDP1, AlphaScreen DNA substrate cleavage | Potency, µM (doses to about 130 µM), for the others: top-dose activity change, negative = inhibition, usual class: inhibitors; further: potency means the concentration at half of the fitted maximal effect; on the % scale 0 is the no-effect control and ±100 the full control effect; nearly all actives have a fitted effect of over 40% in size
Target sequence (Q9NUW8 whole entry, looked up): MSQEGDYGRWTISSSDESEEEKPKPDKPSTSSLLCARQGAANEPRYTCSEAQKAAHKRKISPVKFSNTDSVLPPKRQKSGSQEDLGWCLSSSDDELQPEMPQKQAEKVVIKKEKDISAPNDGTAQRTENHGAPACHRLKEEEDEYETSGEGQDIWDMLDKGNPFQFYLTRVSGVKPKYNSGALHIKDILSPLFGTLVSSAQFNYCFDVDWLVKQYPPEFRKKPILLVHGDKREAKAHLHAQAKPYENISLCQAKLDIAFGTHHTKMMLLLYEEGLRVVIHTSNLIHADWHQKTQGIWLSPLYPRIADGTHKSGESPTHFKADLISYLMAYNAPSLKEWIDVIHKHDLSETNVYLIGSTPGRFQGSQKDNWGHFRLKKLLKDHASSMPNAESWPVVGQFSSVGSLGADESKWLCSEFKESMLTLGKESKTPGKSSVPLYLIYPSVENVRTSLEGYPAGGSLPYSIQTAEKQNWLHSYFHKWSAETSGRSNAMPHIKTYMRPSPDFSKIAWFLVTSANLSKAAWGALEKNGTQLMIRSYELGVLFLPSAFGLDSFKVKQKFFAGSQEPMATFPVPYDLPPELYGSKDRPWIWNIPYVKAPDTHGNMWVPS
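Recombinant human Tdp1 (E. coli-expressed, 1 nM final) preincubated with compounds 15 min at room temperature, then 5'-biotin/3'-phosphotyrosine-FITC DNA substrate (15 nM final) added for 5 min. AlphaScreen beads (10 ug/ml final) added 10 min; cleavage lowers signal.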
DT40 TDP1 CPT: qHTS for Inhibitors of human tyrosyl-DNA phosphodiesterase 1 (TDP1): qHTS in cells in presence of CPT; actives 12% (n = 420,000); chicken DT40 Tdp1-/-;hTDP1 cells + 20 nM CPT, ATP luminescence, 48 h; Potency, µM (titrated, usually from 46.2 µM), without a hit: top-dose activity change, negative = growth inhibition, hits mostly inhibitors; AID 686979, 2013; further: potency means the concentration at half of the fitted maximal effect; on the % scale 0 is the no-effect control and ±100 the full control effect; nearly all actives have a fitted effect of over 55% in size
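Chicken DT40 Tdp1-/- cells complemented with human TDP1, 400 cells/well, exposed to compounds plus 20 nM camptothecin for at least 48 h at 37 C; viability read as ATP content by CellTiter-Glo luminescence.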
DT40 TDP1 no CPT: qHTS for Inhibitors of human tyrosyl-DNA phosphodiesterase 1 (TDP1): qHTS in cells in absence of CPT. DT40 Tdp1-/- hTDP1 cells, no CPT, ATP luminescence, 48 h. AID 686978, 2013. actives 15% (n = 420,000). Potency, µM (doses to about 46.2 µM), without a hit: top-dose activity change, negative = growth inhibition, most hits filed as inhibitors; further: potency means the concentration at half of the fitted maximal effect; on the % scale 0 is the no-effect control and ±100 the full control effect; nearly all actives have a fitted effect of over 55% in size
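Stably hTDP1-transfected Tdp1-null chicken DT40 cells were treated with library compounds minus camptothecin and grown for at least 48 hr at 37 °C, after which cellular ATP was quantified by luminescence.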
* hit, by the source's call; i = inactive; ? = inconclusive; . = no result given; [ ] = another dose, or the depositor's remark. Unless noted, the call rests on the fitted dose curve; in most records, active means well fitted curve in the direction sought with a large enough effect; inconclusive means small, poorly fitted or top-dose-only effect, or another doubt; inactive means no such curve, though single readings can be large; an effect the other way counts as inactive or inconclusive.

SMILES | TGFb inhibitor | HepG2 viability | IL1B secr inh | TDP1 inh | DT40 TDP1 CPT | DT40 TDP1 no CPT
COc1ccccc1CN(C)CC(=O)Nc1ccccc1-c1ccccc1 | 0% | 2% | -82* | -1% | ? | 23µM*
S=C(Nc1ccccc1)c1ccccn1 | 11µM* | -40% | 0 | 8% | 0.65µM* | 0.92µM*
COc1cc(NC(=O)Cn2ncc3c([nH]c4ccc(C)cc43)c2=O)cc(OC)c1OC | 10% | -9% | . | -3% | -4% | 2%
CCOc1cc(/C=N/NC(N)=O)ccc1OCC(=O)Nc1ccc(C)c(C)c1 | -2% | 7% | -15 | 8% | 21µM* | 23µM*
C=CCC(C)(O)c1ccsc1 (centres undefined) | . | . | . | 2% | . | .
Cn1c(CO)nc2c3ccccc3ccc21 | 1% | -21% | 2 | . | -4% | -7%
CC(C)(C)C1CCC(OC(=O)CN2CCOCC2)CC1 (centres undefined) | -7% | -19% | 8 | 1% | -11% | -5%
O=C(CCNc1ccc(F)c(Cl)c1)c1ccco1 | ? | -88% | -101* | 4% | 3.7µM* | 6.5µM*
COc1ccccc1NC(=O)CSc1nc(=O)n2cc(C)ccc2n1 | -3% | 6% | -2 | 0% | 7% | -6%
COC(=O)c1ccc(CSc2c(C(C)C)cnc3c2c(=O)n(C)c(=O)n3C)cc1 | -7% | 9% | . | 0% | ? | 23µM*
COc1cc(C(=O)N/N=C/c2cn(Cc3ccccc3)c3ccccc23)ccc1O | -19% | -6% | i | 8%[56.1 µM] | ? | -21%
Cc1ccc(NC(=O)c2nc(-c3ccncc3)no2)c(Cl)c1 | -15% | -45% | . | 5% | -11% | -1%
COC[C@@H]1CCCN1c1ccc2c(c1)O[C@H](COCc1ccccc1)CN([C@@H](C)c1ccccc1)S2(=O)=O | . | . | 20 | . | 2.6µM* | 3.7µM*
CN1/C(=C\C(=O)c2cccs2)C(C)(C)c2ccccc21 | -28% | 1% | 0 | . | -11% | -11%
Cc1ccc(S(=O)(=O)c2cn(C)c3cc(N4CCCCCC4)c(F)cc3c2=O)cc1 | 3% | -5% | . | -9% | ? | 16µM*
Cc1ccc2cc(NC(=O)c3ccccc3C)ccc2n1 | 0% | -16% | 2 | . | -16% | 1%
O=C(COc1cccc2c1CCN(Cc1ccc(Br)cc1)C2=O)N1CCOCC1 | -27% | -3% | -63* | 6% | ? | 23µM*
COC(=O)c1c(NC(=O)C2COc3ccccc3O2)sc2c1CCN(C(C)=O)C2 (centres undefined) | -9% | 5% | 14 | 8% | 12µM* | ?
O=C(CCCCCn1c(=S)[nH]c2cc3c(cc2c1=O)OCO3)N1CCN(Cc2ccccc2)CC1 | ? | -26% | 30 | -1% | 9.2µM* | -29%
O=C(c1ccc2c(c1)N(Cc1ccccc1)C(=O)c1ccccc1S2=O)N1CCC(Cc2ccccc2)CC1 (centres undefined) | ? | -25% | . | 7% | 6.5µM* | 6.5µM*
CCNc1nc(NCC)n2c(SCC(=O)c3ccc(C(C)C)cc3)nnc2n1 | 8% | 1% | 12 | -3% | 23µM* | 26µM*
Cc1cc2c(c(C)c1Cl)C(c1ccc3c(c1)OCO3)CC(c1ccccc1)O2 (centres undefined) | ? | -1% | . | -2% | . | .
